MOR-DOR inv ag – inverse agonists of MOR-DOR heterodimerization, primary screen, cell-based, luminescence | Mu-type opioid receptor (Homo sapiens) + Delta-type opioid receptor (Homo sapiens), … | cell-based MOR-DOR heterodimer luminescence, inverse agonism | inhibition, % at 9.3 µM | hit rate 0.21% among 340,000; in the data active = inhibition above about 22%, passing the limit was not always enough
HTR5A ag ctr – HTR5A agonists in luminescence cell assay, primary screen, counter-screen for OPRM1-OPRD1 heterodimer agonist project, full-deck HTS. 5-hydroxytryptamine receptor 5A (Homo sapiens), P47898. cell-based. activation, % at 9.3 µM. hit rate 0.61% among 340,000; in the data active = activation mostly above about 9.5%, no sharp cut-off; inactive = mostly below about 7.6%
OPRM1-OPRD1 ag – agonists of OPRM1-OPRD1 heterodimerization, primary screen, cell-based, luminescence; cells; activation, % at 9.3 µM; hit rate 0.3% among 340,000; AID 504326, 2011
HTR5A inv ctr – HTR5A inverse agonists in luminescence cell assay, primary screen, counter-screen for OPRM1-OPRD1 heterodimer inverse agonist project, full-deck HTS. 5-hydroxytryptamine receptor 5A (Homo sapiens), P47898. HTR5A cell line, inverse agonism. inhibition, % at 9.3 µM. hit rate 0.083% among 340,000. AID 504634, 2011; in the data active = inhibition mostly above about 23%, no sharp cut-off; inactive = mostly below about 18%
OPRM1-D1 ag cf – agonists of MOR-DOR heterodimerization, confirmation, cell-based, luminescence; shares compounds with OPRM1-OPRD1 ag; cells, luminescence complementation; activation, % at 9.3 µM; hit rate 45% among 830; AID 504904, 2011
HTR5A ag counter – HTR5A agonists in cells, counter-screen for OPRM1-OPRD1 heterodimer agonist project, cell-based, luminescence; shares compounds with OPRM1-OPRD1 ag; HTR5A agonist counterscreen; activation, % at 9.3 µM; hit rate 8% among 830; in the data active = activation above about 17%
Numbers stand for hits; n = inactive; x = no result shown. An excerpt weighted towards active compounds, which were near 1.1% of everything screened. Rule as the data show it, unless noted: active = activation above about 18%; inactive = the rest.

SMILES	MOR-DOR inv ag	HTR5A ag ctr	OPRM1-OPRD1 ag	HTR5A inv ctr	OPRM1-D1 ag cf	HTR5A ag counter
CN1CCN(c2ccc(NC(=O)c3ccc(-c4ccccc4F)o3)cc2)CC1	n	n	158.2	n	248.6	n
COc1cccc(N=c2oc3ccc(OC)cc3cc2-c2nc3ccccc3[nH]2)c1	n	n	19	n	26	n
Oc1ccccc1CNc1ccc(Br)cn1	n	31.9	71.0	n	59.6	26.9
CN(C)C(CNC(=O)NC1CCCCC1)c1cccnc1 (stereo unspecified)	n	n	157.5	n	147.5	n
CN(C)c1ccc(/C=N/NC(=O)c2ccc(NC(=O)c3ccccc3)cc2)cc1	n	n	19	n	34	20
COc1ccccc1N1CCN(C(c2cccs2)C(C)NC(=O)c2ccco2)CC1 (stereo unspecified)	n	n	91	n	119	n
CCOC(=O)c1c(-c2ccco2)csc1NC(=O)COC(=O)c1cnccn1	n	n	n	n	x	x
C#CC(=O)N(c1cc(OC)ccc1OC)C(C(=O)NC1CCCC1)c1cccs1 (stereo unspecified)	n	n	37.5	n	n	20.4
COc1ccc(-n2c(SCC(=O)Nc3cc(C(=O)O)ccc3C)nc3ccccc3c2=O)cc1Cl	n	n	n	n	x	x
CCN(CC)CCNCc1cc(Cl)c(OCC(=O)Nc2ccccc2)c(OC)c1	n	n	n	n	x	x
CCSc1nnc(NC(=O)c2cc(-c3ccccc3O)n[nH]2)s1	n	n	32.1	n	n	n
Cc1ccccc1Cn1c(O)c(N=NC(=S)Nc2ccccc2F)c2ccccc21	n	n	18	n	76	n
C#CC(=O)N(c1ccc(OC)c(OC)c1)C(C(=O)NC1CCCC1)c1cccs1 (stereo unspecified)	n	n	38.6	n	18.8	21.5
CCOC(=O)C1(CCOc2ccccc2)CCN(Cc2ccc(O)cc2)CC1	n	n	n	n	x	x
C1CCC(c2nn3c(-c4n[nH]c5c4CCC5)nnc3s2)CC1	n	n	n	n	x	x
N=C(N)SCc1cn(-c2ccccc2)nc1-c1ccc(Br)cc1	n	n	20.0	n	n	n
Cc1ccc(S[C@@H](CCN2CC[C@H](C(C)(C)C)CCC2=O)c2ccccc2)cc1	n	n	n	n	x	x
CCOC(=O)C1(CC2CC2)CCN(Cc2cnc(-c3ccccc3C)nc2)CC1	n	n	79.0	n	71.8	n
COc1ccc2cc(C)c(SCC(=O)Nc3cc(C)on3)nc2c1	n	n	18	n	n	n
CCN(CC)CCOCCOC(=O)C1(c2ccccc2)CCCC1	n	n	n	n	x	x
COc1ccc(NC(=O)COC(=O)c2cc(OC)c(OC)cc2NC(=O)c2ccco2)cc1OC	n	n	23	n	n	n
O=C(Nc1cc(Sc2ccccn2)cc([N+](=O)[O-])c1)c1ccc([N+](=O)[O-])cc1	n	14	32	n	n	35
COc1ccccc1C=NN=C(NN=Cc1ccccc1OC)NN=Cc1ccccc1OC	n	n	n	n	x	x
C=CCn1cc(C(=O)N2CCN(C)CC2)c(=O)c2cc(S(=O)(=O)N(CC)CC)ccc21	n	n	n	n	x	x
O=C1C=C(c2c(O)ccc3ccccc23)c2ccccc2C1=O	n	n	54.5	n	46.6	n
SMILES	MOR-DOR inv ag	HTR5A ag ctr	OPRM1-OPRD1 ag	HTR5A inv ctr	OPRM1-D1 ag cf	HTR5A ag counter
COc1cc(/C=N/n2cnnc2)ccc1Oc1nc(Cl)ncc1F	n	n	n	n	x	x
COc1ccc2sc(-c3ccc(S(C)(=O)=O)cc3)c(C#CCO)c2c1	n	n	n	n	x	x
Cc1ccccc1N(CC(=O)NCCSc1ccccn1)S(=O)(=O)c1ccccc1	n	n	n	n	x	x
CN1CCN(c2ccc(NC(=O)c3ccc(Br)o3)cc2)CC1	n	n	n	n	x	x
COc1ccccc1-n1c(SCC(=O)NCC2CCCO2)nc2c([nH]c3ccccc32)c1=O (stereo unspecified)	45	n	n	38	x	x
CC(=O)Nc1ccc(/C(C)=N/NS(=O)(=O)c2ccc(C)cc2)cc1	n	n	n	n	x	x
CCOC(=O)C1(Cc2cccc(F)c2)CCN(Cc2cnc(C)s2)CC1	n	n	22.4	n	23.7	n

Screening data: PubChem BioAssay, The Scripps Research Institute Molecular Screening Center
